Experimental findings from ChEMBL document CHEMBL1961873, “Compounds: GSK PKIS; Assays: Nanosyn kinase panel” (2012) are described below.

The target of assay [1] is Serine/threonine-protein kinase 26 (Homo sapiens) (UniProt Q9P289). Particulars: at 1 µM.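 Also: mean inhibition of MST4 kinase activity, reported from the GSK PKIS inhibitor-set screening panel.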
In assay [2] the target is Serine/threonine-protein kinase PAK 1 (Homo sapiens) (UniProt Q13153). The settings on record: at 0.1 µM.
The target is the same in assay [3]. The settings on record: at 1 µM.
The target in assay [4] is Serine/threonine-protein kinase PAK 2 (Homo sapiens) (UniProt Q13177). The settings on record: at 0.1 µM.
Assay [5] has the same target. Particulars: at 1 µM.
Assay [6] concerns the target Serine/threonine-protein kinase PAK 3 (Homo sapiens) (UniProt O75914). The settings on record: at 0.1 µM.
For assay [7] the target is unchanged. The settings on record: at 1 µM.
Assay [8] addresses Serine/threonine-protein kinase PAK 5 (Homo sapiens) (UniProt Q9P286). Particulars: at 0.1 µM.
Assay [9] has the same target. Particulars: at 1 µM.
Assay [10] concerns the target Serine/threonine-protein kinase PAK 6 (Homo sapiens) (UniProt Q9NQU5). Particulars: at 0.1 µM.
Assay [11] shares this target. Particulars: at 1 µM.
The test system of assay [12] is Tyrosine-protein kinase ABL1 (Homo sapiens), P00519 [E255K]. Particulars: at 0.1 µM.
Assay [13] has the same test system. Particulars: at 1 µM.
Assay [14] concerns Tyrosine-protein kinase ABL1 (Homo sapiens), P00519 [H396P]. The settings on record: at 0.1 µM.
The test system is the same in assay [15]. Particulars: at 1 µM.
Assay [16] relates to Tyrosine-protein kinase ABL1 (Homo sapiens), P00519 [M351T]. Particulars: at 0.1 µM.
For assay [17] the test system is unchanged. The settings on record: at 1 µM.
Assay [18] concerns Tyrosine-protein kinase ABL1 (Homo sapiens), P00519 [Q252H]. Particulars: at 0.1 µM.
For assay [19] the test system is unchanged. Particulars: at 1 µM.
For assay [20], the system named is Tyrosine-protein kinase ABL1 (Homo sapiens), P00519 [T315I]. The settings on record: at 0.1 µM.

Chain of Serine/threonine-protein kinase 26 (Homo sapiens) (Q9P289 2-416 limits assumed): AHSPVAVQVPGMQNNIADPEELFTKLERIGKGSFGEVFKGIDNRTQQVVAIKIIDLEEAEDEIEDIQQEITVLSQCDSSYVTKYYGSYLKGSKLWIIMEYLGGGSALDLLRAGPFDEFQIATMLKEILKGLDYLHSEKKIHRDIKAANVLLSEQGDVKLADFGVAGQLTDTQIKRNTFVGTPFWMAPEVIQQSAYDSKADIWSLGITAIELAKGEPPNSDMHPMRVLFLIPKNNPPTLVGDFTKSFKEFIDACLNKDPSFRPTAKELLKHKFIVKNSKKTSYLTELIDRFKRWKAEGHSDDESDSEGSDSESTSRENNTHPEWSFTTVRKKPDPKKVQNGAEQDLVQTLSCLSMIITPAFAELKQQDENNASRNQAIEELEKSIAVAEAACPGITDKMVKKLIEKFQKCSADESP
Chain of Serine/threonine-protein kinase PAK 1 (Homo sapiens) (Q13153 whole entry): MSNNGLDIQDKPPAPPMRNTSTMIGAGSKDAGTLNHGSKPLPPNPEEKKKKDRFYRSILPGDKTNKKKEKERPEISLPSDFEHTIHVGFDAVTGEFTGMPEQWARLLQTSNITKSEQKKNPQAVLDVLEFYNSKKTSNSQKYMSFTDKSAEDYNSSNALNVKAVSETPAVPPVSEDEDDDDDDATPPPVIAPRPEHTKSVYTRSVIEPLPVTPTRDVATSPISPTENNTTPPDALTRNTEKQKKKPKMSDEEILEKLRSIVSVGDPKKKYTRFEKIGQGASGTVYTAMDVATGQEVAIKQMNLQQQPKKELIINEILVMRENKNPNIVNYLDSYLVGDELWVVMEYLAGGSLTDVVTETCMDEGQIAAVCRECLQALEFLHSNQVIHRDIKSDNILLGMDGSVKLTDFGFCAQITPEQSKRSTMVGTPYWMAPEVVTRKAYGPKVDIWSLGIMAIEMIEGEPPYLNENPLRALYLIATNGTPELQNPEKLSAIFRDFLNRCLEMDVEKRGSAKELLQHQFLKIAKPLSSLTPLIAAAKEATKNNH
Chain of Serine/threonine-protein kinase PAK 6 (Homo sapiens) (Q9NQU5 whole entry, looked up): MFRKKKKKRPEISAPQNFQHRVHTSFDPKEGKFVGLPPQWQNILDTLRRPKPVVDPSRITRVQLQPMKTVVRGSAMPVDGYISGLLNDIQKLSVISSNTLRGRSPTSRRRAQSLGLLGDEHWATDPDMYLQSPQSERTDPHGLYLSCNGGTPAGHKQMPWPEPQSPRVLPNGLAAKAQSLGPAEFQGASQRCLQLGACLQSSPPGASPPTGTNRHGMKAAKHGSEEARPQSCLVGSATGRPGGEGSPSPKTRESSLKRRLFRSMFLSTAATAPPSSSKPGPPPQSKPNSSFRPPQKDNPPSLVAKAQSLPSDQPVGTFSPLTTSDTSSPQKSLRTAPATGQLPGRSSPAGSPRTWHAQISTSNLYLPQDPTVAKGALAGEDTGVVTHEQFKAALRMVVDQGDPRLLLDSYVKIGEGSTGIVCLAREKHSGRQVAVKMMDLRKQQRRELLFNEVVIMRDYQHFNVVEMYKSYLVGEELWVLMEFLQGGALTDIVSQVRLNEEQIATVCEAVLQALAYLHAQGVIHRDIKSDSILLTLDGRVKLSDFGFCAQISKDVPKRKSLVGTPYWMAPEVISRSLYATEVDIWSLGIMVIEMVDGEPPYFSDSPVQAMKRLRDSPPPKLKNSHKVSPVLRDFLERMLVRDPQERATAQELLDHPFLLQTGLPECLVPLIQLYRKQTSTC
Chain of Serine/threonine-protein kinase PAK 5 (Homo sapiens) (Q9P286 whole entry, looked up): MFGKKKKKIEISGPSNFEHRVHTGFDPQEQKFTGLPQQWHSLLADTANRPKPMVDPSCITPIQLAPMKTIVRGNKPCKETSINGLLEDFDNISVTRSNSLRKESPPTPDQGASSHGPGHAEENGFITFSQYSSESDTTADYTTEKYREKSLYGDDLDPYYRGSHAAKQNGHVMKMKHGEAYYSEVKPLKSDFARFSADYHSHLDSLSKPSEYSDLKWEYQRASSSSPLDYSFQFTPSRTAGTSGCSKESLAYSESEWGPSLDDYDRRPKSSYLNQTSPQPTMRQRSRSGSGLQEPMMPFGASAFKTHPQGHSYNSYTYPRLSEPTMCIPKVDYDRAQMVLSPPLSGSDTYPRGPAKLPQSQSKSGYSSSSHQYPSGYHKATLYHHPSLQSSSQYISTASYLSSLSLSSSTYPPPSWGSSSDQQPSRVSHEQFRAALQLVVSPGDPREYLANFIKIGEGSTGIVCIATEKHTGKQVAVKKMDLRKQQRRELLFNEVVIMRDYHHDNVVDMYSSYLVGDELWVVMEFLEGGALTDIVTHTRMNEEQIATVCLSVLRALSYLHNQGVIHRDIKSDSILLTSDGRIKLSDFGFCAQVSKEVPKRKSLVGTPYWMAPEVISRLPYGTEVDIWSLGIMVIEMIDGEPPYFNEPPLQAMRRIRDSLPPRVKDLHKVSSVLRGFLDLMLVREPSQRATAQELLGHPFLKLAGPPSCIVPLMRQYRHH
Chain of Serine/threonine-protein kinase PAK 3 (Homo sapiens) (O75914 whole entry, looked up): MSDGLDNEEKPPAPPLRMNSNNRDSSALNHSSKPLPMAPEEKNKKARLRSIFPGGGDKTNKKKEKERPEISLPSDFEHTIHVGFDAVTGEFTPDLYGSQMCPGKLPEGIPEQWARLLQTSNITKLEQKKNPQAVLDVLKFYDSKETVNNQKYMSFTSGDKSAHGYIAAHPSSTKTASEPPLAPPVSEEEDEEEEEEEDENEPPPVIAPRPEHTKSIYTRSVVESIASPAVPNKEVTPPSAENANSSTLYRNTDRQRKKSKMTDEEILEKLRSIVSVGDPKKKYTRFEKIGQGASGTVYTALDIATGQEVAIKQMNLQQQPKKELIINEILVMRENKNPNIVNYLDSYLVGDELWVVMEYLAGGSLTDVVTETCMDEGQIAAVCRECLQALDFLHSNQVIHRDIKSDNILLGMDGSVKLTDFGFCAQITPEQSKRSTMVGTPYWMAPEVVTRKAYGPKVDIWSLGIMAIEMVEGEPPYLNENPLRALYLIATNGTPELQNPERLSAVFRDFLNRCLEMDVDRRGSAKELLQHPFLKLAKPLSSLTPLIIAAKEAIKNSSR
Chain of Serine/threonine-protein kinase PAK 2 (Homo sapiens) (Q13177 whole entry): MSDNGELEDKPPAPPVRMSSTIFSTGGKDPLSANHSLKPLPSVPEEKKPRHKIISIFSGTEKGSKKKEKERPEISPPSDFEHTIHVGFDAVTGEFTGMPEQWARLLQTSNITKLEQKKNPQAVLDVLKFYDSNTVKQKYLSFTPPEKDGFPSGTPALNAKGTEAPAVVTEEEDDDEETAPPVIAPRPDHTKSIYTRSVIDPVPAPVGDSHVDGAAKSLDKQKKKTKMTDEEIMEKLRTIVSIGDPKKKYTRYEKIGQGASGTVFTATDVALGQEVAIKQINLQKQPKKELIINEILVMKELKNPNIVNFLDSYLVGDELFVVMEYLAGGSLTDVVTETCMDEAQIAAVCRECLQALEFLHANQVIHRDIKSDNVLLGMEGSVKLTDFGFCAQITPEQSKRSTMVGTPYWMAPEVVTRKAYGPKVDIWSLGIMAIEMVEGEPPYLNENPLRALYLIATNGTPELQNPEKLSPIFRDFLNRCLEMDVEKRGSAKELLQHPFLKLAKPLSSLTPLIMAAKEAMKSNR

On to `O=C(Nc1n[nH]c2nc(-c3ccco3)c(Br)cc12)C1CC1`, for which the inhibition is -2.34% in assay [1]; 4.84% in [2]; 6.66% in assay [3]; 2.69% in assay [4]; 3.61% in assay [5]; 3.75% in assay [6]. Besides, the inhibition in assay [7] was 3.54%; in assay [8], -1.27%; in assay [9] it was -1.99%; in assay [10] it was 0.11%; in assay [11], 0.72%; in assay [12], 3.52%. The inhibition was 8.63% in [13]; 5.52% in assay [14]; 26.4% in [15]; 4.18% in assay [16]; 29.8% in assay [17]; 8.1% in [18]. Besides, the inhibition was found to be 32.3% in [19] and 3.13% in assay [20].
Regarding `CS(=O)(=O)CCNCc1ccc(-c2ccc3ncnc(Nc4ccc(OCc5ccccc5)c(Cl)c4)c3c2)o1`, the inhibition is 0.42% in [1]; -1.29% in assay [2]; 7.48% in [3]; 0.77% in assay [4]; -0.12% in [5]; -0.48% in assay [6]. The inhibition is -0.08% in assay [7]; -6.06% in assay [8]; -8.65% in [9]; 1.33% in [12]; 0.95% in assay [13]; 0.8% in assay [14]. Moreover, the inhibition in assay [15] came out at 3.2%; in assay [16], 1.7%; in assay [17] it was 2.85%; in assay [18], 1.92%; in assay [19], 3.15%; in assay [20], 1.4%.
As for `CN1CCC(C(=O)Nc2n[nH]c3nnc(-c4ccccc4)cc23)CC1`, the inhibition came to 1.63% in assay [1]; 10.6% in assay [2]; 7.32% in assay [3]; 1.19% in [4]; 2.25% in assay [5]; 5.86% in assay [6]. For the same compound, the inhibition in [7] was 6.46%; in [8] it was 3.31%; in assay [9], 6.52%; in assay [11], -6.17%; in [12] it was 1.81%; in [13], 6.11%. The inhibition in assay [14] was 4.23%; in assay [15], 4.8%; in assay [16] it was 2.25%; in [17] it was 1.61%; in assay [18], 3.6%; in [19], 3.36%. Besides, in assay [20], the inhibition is 3.4%.
Consider `COc1ccc(-c2ccncc2)cc1C(N)=O`, for which the inhibition in assay [1] was -5.1%; in assay [2] it was 4.54%; in assay [3], 10%; in [4], 2.37%; in [5], 3.02%; in assay [6], 5.3%. For the same compound, the inhibition in assay [7] was 10.3%; in assay [8], 5.08%; in [9], 8.05%; in [10], -8.8%; in assay [12], 2.26%; in [13], 3.56%. In addition, the inhibition in assay [14] was 4.08%; in assay [15] it was 3.48%; in assay [16], -0.68%; in assay [17], -0.45%; in assay [18], 3.19%; in [19] it was 2.33%. Besides, in assay [20], the inhibition is 2.27%.
As for `COc1cc2ncn(-c3cc(OCc4ccccc4Cl)c(C(N)=O)s3)c2cc1OC`, the inhibition in [1] is -3.28%; in [2], 3.48%; in assay [3] it was 1.43%; in assay [4] it was -1.4%; in assay [5], -1.31%; in [6] it was -3.29%. In addition, the inhibition in [7] was 1.37%; in assay [8], -3.38%; in assay [9] it was 0.31%; in assay [10] it was -7.38%; in [11] it was -7.5%; in [12] it was 1.52%. In addition, the inhibition in [13] is 21.7%; in assay [14] it was 6.52%; in assay [15], 31.1%; in assay [16], 4.21%; in assay [17] it was 32.3%; in assay [18], 5.23%. Also, the inhibition turned out to be 28.2% in assay [19] and 3.9% in assay [20].
`COc1ccc(-c2coc3ncnc(N)c23)cc1`: the inhibition was 1.26% in [1]; 8.03% in assay [2]; 7.01% in assay [3]; 1.73% in [4]; 1.44% in assay [5]; 4.88% in [6]. Moreover, the inhibition was 4.26% in assay [7]; -5.35% in assay [9]; -2.56% in assay [10]; -1.23% in assay [11]; 3.51% in [12]; 9.75% in [13]. For the same compound, the inhibition worked out at 5.34% in assay [14]; 11.3% in assay [15]; 3.43% in assay [16]; 8.4% in assay [17]; 5.31% in [18]; 9.48% in assay [19]. Besides, the inhibition in assay [20] came to 1.41%.
In the case of `CS(=O)(=O)CCNCc1ccc(-c2ccc3ncnc(Nc4ccc(OCc5cccc(F)c5)c(C(F)(F)F)c4)c3c2)o1`, the inhibition in assay [1] is -0.76%; in [2] it was 6.77%; in assay [3], 8.2%; in assay [4], 1.44%; in assay [5], 1.87%; in assay [6], 4.46%. The inhibition in assay [7] is 3.99%; in assay [9] it was -0.07%; in assay [10], -1.22%; in assay [12], 4.46%; in assay [13], 3.49%; in assay [14], 4.63%. Further, the inhibition came to 3.75% in assay [15]; 4.03% in [16]; 1.37% in assay [17]; 4.26% in [18]; 2.45% in [19]; 1.73% in [20].
Take `NCc1ccc(-c2nc(-c3ccc(Cl)c(O)c3)c(-c3ccncc3)[nH]2)cc1`: the inhibition in assay [1] is 0.12%; in [2], 1.09%; in assay [3], 2.83%; in assay [4], -1.23%; in assay [5], -1.01%; in assay [6], -0.7%. Further, the inhibition is -0.37% in [7]; -6.81% in assay [9]; 7.6% in [10]; 0.88% in assay [11]; 7.57% in [12]; 43.3% in [13]. For the same compound, the inhibition in [14] is 9.07%; in assay [15], 48.9%; in assay [16], 11.2%; in assay [17] it was 43.9%; in assay [18], 7.54%; in [19] it was 38.4%. In addition, in assay [20], the inhibition turned out to be 3.08%.
With `COc1ccc(COc2ccc(Cc3cnc(N)nc3N)cc2OC)cc1`, the inhibition in assay [1] was 0.63%; in assay [2], 1.82%; in assay [3] it was 5.79%; in assay [4] it was 0.46%; in assay [5] it was 0.32%; in assay [6] it was 1.75%. For the same compound, the inhibition was 1.06% in assay [7]; 0.6% in [8]; 7.84% in assay [9]; 0.33% in assay [10]; -2.29% in assay [11]; 1.25% in assay [12]. Further, the inhibition was 0.76% in [14]; -1.33% in assay [15]; 3.17% in [16]; -0.65% in assay [17]; 2.23% in [18]; -0.16% in [19]. In addition, in assay [20], the inhibition was -0.36%.
`Fc1cccc(COc2ccc(Nc3ncnc4cc(-c5ccc[nH]5)sc34)cc2Cl)c1`: the inhibition in [1] is 3.26%; in [2], 5.46%; in [3], 5.78%; in assay [4], -0.06%; in assay [5], -0.55%; in assay [7], 1.96%. In addition, the inhibition is -0.78% in assay [9]; -2.21% in assay [10]; 1.82% in [12]; 7.42% in assay [13]; 3.38% in assay [14]; 5.8% in [15]. The inhibition in assay [16] amounted to 0.9%; in [17], 5.26%; in assay [18] it was 2.05%; in [19], 6.45%; in assay [20] it was 0.63%.
Regarding `NC(=O)c1cccc(Nc2nccc(Nc3cccc4[nH]ncc34)n2)c1`, the inhibition is 2.8% in assay [1]; -5.7% in assay [2]; -0.69% in assay [3]; -3.16% in [4]; -0.55% in assay [5]; -3.68% in [6]. The inhibition in assay [7] is -3.07%; in [8], -1.09%; in assay [9], 13.4%; in [10], 3.11%; in assay [11], 0.17%; in assay [12] it was 76.9%. Also, the inhibition was found to be 95.5% in [13]; 82.2% in [14]; 96.7% in assay [15]; 77.9% in [16]; 95.7% in assay [17]; 73.5% in assay [18]. Further, the values for the inhibition in assay [19] and in [20] were 95.4% and 3.14%, respectively.
Turning to `c1cnn2ncc(-c3ccnc(Nc4ccc5c(c4)OCCO5)n3)c2c1`, the inhibition in assay [1] was -0.78%; in assay [2], 3.98%; in [3], 4.56%; in [4] it was 4.04%; in [5], 3.37%; in assay [6] it was 4.71%. The inhibition came out at 4.73% in [7]; 8.91% in [8]; 14.7% in [9]; 2.92% in assay [10]; 9.62% in assay [11]; 4.75% in [12]. The inhibition in assay [13] stood at 20.4%; in [14], 6.51%; in assay [15], 34.4%; in assay [16], 6.73%; in [17], 40.9%; in [18], 9.02%. The values for the inhibition in assay [19] and in assay [20] were 40.7% and 6.27%, respectively.
As to `COc1ccccc1Nc1ncc(-c2ccccc2)o1`, the inhibition in assay [1] amounted to 0.41%; in assay [2], 10.5%; in [3] it was 12.7%; in assay [4] it was 1.73%; in [5], 1.5%; in [6] it was 6.21%. For the same compound, the inhibition is 6.38% in [7]; -2.83% in assay [8]; -2.65% in assay [9]; -9.8% in assay [11]; 3.77% in [12]; 8% in assay [13]. Further, the inhibition in assay [14] was 6.53%; in [15], 15.2%; in assay [16] it was 2.78%; in assay [17] it was 10.8%; in assay [18], 5.47%; in assay [19], 9.74%. Besides, the inhibition in assay [20] was 2.77%.
For `O=C1NC(=O)C(c2cccc(Cl)c2)=C1Nc1ccc(O)c(Cl)c1`, the inhibition is 11.2% in assay [1]; 2.76% in [2]; 4.48% in assay [3]; 0.61% in assay [4]; -0.45% in assay [5]; 1.1% in assay [6]. Besides, the inhibition is 1.4% in [7]; 3.63% in [10]; -3.45% in [11]; 0.46% in assay [12]; -0.55% in [13]; 1.43% in assay [14]. For the same compound, the inhibition in [15] is 1.01%; in assay [16] it was -0.1%; in [17], 1.15%; in [18] it was -0.15%; in [19], 2.63%; in [20], 1.14%.

By inhibition is commonly meant the relative decrease from the control value, in per cent.
